In PubChem BioAssay (EPA / NIEHS):
Calls of active or inactive are those of the source. How the source made its calls: active means hit-call score of the fitted dose curve at least 0.9, where 1 is the maximum; inactive means score below 0.9.

Legend:
[1] = read-out: TIMP metallopeptidase inhibitor 2 (TIMP2), TIMP2 (gene 7077); test: BSK_KF3CT_TIMP2: BioMAP Diversity Plus: KF3CT Assay for TIMP metallopeptidase inhibitor 2 (TIMP2) Biomarker Activity (AID 2283071); settings: primary human keratinocytes with fibroblasts; actives raise or lower the signal
Summary of the method: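 Keratinocyte–fibroblast co-culture, 24 h exposure; TIMP-2 ELISA, DMSO-normalised bidirectional fit. Parallel SRB (0.1%, TCA-fixed, 560 nm) total-protein staining gauges cytotoxicity.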

[2] = read-out: Transforming growth factor beta 1 (TGFb1), TGFB1 (gene 7040); test: BSK_KF3CT_TGFb1: BioMAP Diversity Plus: KF3CT Assay for Transforming growth factor beta 1 (TGFb1) Biomarker Activity (AID 2283072); settings: primary human keratinocytes with fibroblasts; actives raise or lower the signal
Summary of the method: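 Signal changes in either direction, relative to DMSO, define activity here. TGF-b1 is read by ELISA from a human keratinocyte-fibroblast co-culture 24 h post-dose.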

[3] = read-out: C-C motif chemokine 2 (Homo sapiens) (UniProt P13500); test: BSK_KF3CT_MCP1: BioMAP Diversity Plus: KF3CT Assay for Monocyte Chemoattractant Protein 1 (MCP1/CCL2) Biomarker Activity (AID 2283073); settings: primary human keratinocytes with fibroblasts; actives raise or lower the signal
Summary of the method: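 ELISA readout of MCP-1 after 24 h chemical dosing of a human skin primary co-culture of keratinocytes and foreskin fibroblasts. Activity was fitted in both directions against DMSO.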

[4] = read-out: Matrix Metallopeptidase 9 (MMP9), MMP9 (gene 4318); test: BSK_KF3CT_MMP9: BioMAP Diversity Plus: KF3CT Assay for Matrix Metallopeptidase 9 (MMP9) Biomarker Activity (AID 2283074); settings: primary human keratinocytes with fibroblasts; actives raise or lower the signal;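 on AC50: MMP9 protein level quantified by ELISA in the co-culture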
Summary of the method: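 Human keratinocyte/foreskin fibroblast co-culture; compound added; 24 h; MMP-9 by ELISA; bidirectional fit vs DMSO baseline.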

[5] = read-out: urokinase plasminogen activator (uPA), PLAU (gene 5328); test: BSK_KF3CT_uPA: BioMAP Diversity Plus: KF3CT Assay for urokinase plasminogen activator (uPA) Biomarker Activity (AID 2283075); settings: primary human keratinocytes with fibroblasts; actives raise or lower the signal
Summary of the method: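 ELISA readout of uPA, analyzed for signal gain or loss relative to DMSO, from a human primary keratinocyte–foreskin fibroblast co-culture measured 24 h after chemical treatment.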

CD40, CD40 (gene 958) [6] = test: BSK_LPS_CD40: BioMAP Diversity Plus: LPS Assay for CD40 Biomarker Activity (AID 2283076); settings: primary human HUVEC with PBMC; actives raise or lower the signal
Summary of the method: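 Cells were dosed, incubated 24 h, then assayed for CD40 by ELISA. Gain or loss of signal was analysed relative to DMSO controls. The culture paired human umbilical vein endothelium with peripheral blood mononuclear cells.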

[7] = read-out: E-selectin (Homo sapiens) (UniProt P16581); test: BSK_LPS_Eselectin: BioMAP Diversity Plus: LPS Assay for Eselectin Biomarker Activity (AID 2283077); settings: primary human HUVEC with PBMC; actives raise or lower the signal
Summary of the method: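 Primary human vascular co-culture (endothelium plus PBMC) was dosed with chemical, then E-selectin quantified by ELISA at 24 h. Endpoint values derive from bidirectional curve fitting relative to DMSO.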

[8] = read-out: Interleukin-8 (IL8), CXCL8 (gene 3576); test: BSK_LPS_IL8: BioMAP Diversity Plus: LPS Assay for Interleukin-8 (IL8) Biomarker Activity (AID 2283078); settings: primary human HUVEC with PBMC; actives raise or lower the signal
Summary of the method: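 Readout is IL-8 by ELISA, taken 24 h after compounds were added to LPS-stimulated endothelial/PBMC co-cultures. Both increases and decreases relative to DMSO control were scored through bidirectional fitting.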

[9] = BSK_LPS_SRB: Viability Assessment in the BioMAP Diversity Plus: LPS Assay (AID 2283079); settings: primary human HUVEC with PBMC;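 further: total protein by sulforhodamine B absorbance as a cytotoxicity measure; measured one day after compound addition; fitted in both directions against DMSO so loss or gain of signal counts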
Summary of the method: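 Readout is SRB absorbance at 560 nm (0.1% stain, TCA-fixed parallel cultures) as a total-protein cytotoxicity measure. Cells: primary human umbilical vein endothelium plus peripheral blood mononuclear cells, 24 h after chemical exposure; DMSO served as baseline.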

[10] = read-out: Interleukin-1 alpha (IL1a), IL1A (gene 3552); test: BSK_LPS_IL1a: BioMAP Diversity Plus: LPS Assay for Interleukin-1 alpha (IL1a) Biomarker Activity (AID 2283080); settings: primary human HUVEC with PBMC; actives raise or lower the signal
Summary of the method: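 ELISA read-out of IL-1 alpha from a human primary vascular co-culture (endothelium plus PBMC) under LPS, sampled 24 hours post-dosing. Activity was fitted in both directions relative to DMSO controls.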

[11] = read-out: Monocyte Chemoattractant Protein-1 (MCP1), CCL2 (gene 6347); test: BSK_LPS_MCP1: BioMAP Diversity Plus: LPS Assay for Monocyte Chemoattractant Protein-1 (MCP1) Biomarker Activity (AID 2283081); settings: primary human HUVEC with PBMC; actives raise or lower the signal;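 on AC50: secreted MCP-1 protein quantified by ELISA in culture supernatant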
Summary of the method: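 Human endothelial–PBMC co-cultures were dosed with chemical, then LPS-driven MCP-1 levels were quantified by ELISA at 24 h. Activity in either direction was fitted versus DMSO negative control.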

[12] = read-out: Macrophage colony-stimulating factor (MCSF), CSF1 (gene 1435); test: BSK_LPS_MCSF: BioMAP Diversity Plus: LPS Assay for Macrophage colony-stimulating factor (MCSF) Biomarker Activity (AID 2283083); settings: primary human HUVEC with PBMC; actives raise or lower the signal
Summary of the method: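 ELISA readout of M-CSF after 24 h compound exposure in a human endothelial/PBMC co-culture. Activity, in either direction, is fitted relative to DMSO vehicle.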

[13] = read-out: Tissue Factor, F3 (gene 2152); test: BSK_LPS_TissueFactor: BioMAP Diversity Plus: LPS Assay for Tissue Factor Biomarker Activity (AID 2283084); settings: primary human HUVEC with PBMC; actives raise or lower the signal
Summary of the method: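 ELISA signal for cell-surface Tissue Factor (CD142) was read 24 h after compound dosing of an LPS-stimulated human endothelial–PBMC primary co-culture. Gain or loss of signal was scored relative to DMSO.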

[14] = read-out: Tumor necrosis factor (Homo sapiens) (UniProt P01375); test: BSK_LPS_TNFa: BioMAP Diversity Plus: LPS Assay for Tumour Necrosis Factor alpha (TNFa) Biomarker Activity (AID 2283085); settings: primary human HUVEC with PBMC; actives raise or lower the signal
Summary of the method: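 Primary human vascular co-culture of HUVEC and PBMC; TNFa ELISA 24 h after treatment, analysed as increase or decrease relative to DMSO control.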

[15] = read-out: Vascular cell adhesion molecule 1 (VCAM1), VCAM1 (gene 7412); test: BSK_LPS_VCAM1: BioMAP Diversity Plus: LPS Assay for Vascular cell adhesion molecule 1 (VCAM1) Biomarker Activity (AID 2283086); settings: primary human HUVEC with PBMC; actives raise or lower the signal
Summary of the method: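 Primary human vascular co-culture (umbilical vein endothelium plus PBMC) stimulated with LPS received chemical; 24 h later VCAM-1 was read by ELISA. Overt cytotoxicity was assessed by sulforhodamine B staining of parallel cultures at the same time point.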

CD40, CD40 (gene 958) [16] = test: BSK_SAg_CD40: BioMAP Diversity Plus: SAg Assay for CD40 Biomarker Activity (AID 2283088); settings: primary human HUVEC with PBMC; actives raise or lower the signal
Summary of the method: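 Compounds were dosed onto a human primary endothelial–PBMC co-culture, and after 24 h CD40 was quantified by ELISA using a fluorescence signal. Activity in either direction was fitted relative to DMSO.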

CD69, CD69 (gene 969) = test: BSK_SAg_CD69: BioMAP Diversity Plus: SAg Assay for CD69 Biomarker Activity (AID 2283089); settings: primary human HUVEC with PBMC; actives raise or lower the signal;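 on AC50: cell surface CD69 protein quantified by ELISA with fluorescence detection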
Summary of the method: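 HUVEC co-cultured with PBMC were dosed with chemical, and CD69 was measured by ELISA with fluorescence read-out 24 h later. Bidirectional curve fitting used DMSO as negative control and activity baseline.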

[17] = read-out: Monocyte Chemoattractant Protein-1 (MCP1), CCL2 (gene 6347); test: BSK_SAg_MCP1: BioMAP Diversity Plus: SAg Assay for Monocyte Chemoattractant Protein-1 (MCP1) Biomarker Activity (AID 2283090); settings: primary human HUVEC with PBMC; actives raise or lower the signal
Summary of the method: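 MCP-1 levels in the endothelial–PBMC SAg co-culture were quantified by ELISA at 24 h post-dosing; both increases and decreases versus DMSO scored. Cytotoxicity monitored by SRB total protein in parallel cultures.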

CD38, CD38 (gene 952) = test: BSK_SAg_CD38: BioMAP Diversity Plus: SAg Assay for CD38 Biomarker Activity (AID 2283087); settings: primary human HUVEC with PBMC; actives raise or lower the signal
Summary of the method: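 Fluorescence ELISA of cell-surface CD38 served as the read-out, with either increase or decrease fitted against DMSO controls. Cells were a human umbilical vein endothelium plus PBMC co-culture under SEB/TSST-1 stimulation, measured 24 h after dosing.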

[18] = BSK_LPS_PGE2: BioMAP Diversity Plus: LPS Assay for Prostaglandin E2 (PGE2) Biomarker Activity (AID 2283082); settings: primary human HUVEC with PBMC; actives raise or lower the signal
Summary of the method: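 Endpoint derived from bidirectional curve fitting versus DMSO of ELISA-measured PGE2 in LPS-stimulated human primary vascular co-culture (HUVEC with PBMC) harvested at 24 h.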

Measured: AC50

Sequence of Tumor necrosis factor (Homo sapiens) (P01375 whole entry, looked up): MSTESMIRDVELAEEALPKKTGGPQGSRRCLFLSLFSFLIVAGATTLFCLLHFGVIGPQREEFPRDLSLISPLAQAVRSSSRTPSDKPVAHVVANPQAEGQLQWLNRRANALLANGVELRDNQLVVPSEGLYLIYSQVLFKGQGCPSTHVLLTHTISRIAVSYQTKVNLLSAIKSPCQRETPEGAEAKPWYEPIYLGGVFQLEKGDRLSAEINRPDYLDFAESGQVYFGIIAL
Sequence of E-selectin (Homo sapiens) (P16581 whole entry, looked up): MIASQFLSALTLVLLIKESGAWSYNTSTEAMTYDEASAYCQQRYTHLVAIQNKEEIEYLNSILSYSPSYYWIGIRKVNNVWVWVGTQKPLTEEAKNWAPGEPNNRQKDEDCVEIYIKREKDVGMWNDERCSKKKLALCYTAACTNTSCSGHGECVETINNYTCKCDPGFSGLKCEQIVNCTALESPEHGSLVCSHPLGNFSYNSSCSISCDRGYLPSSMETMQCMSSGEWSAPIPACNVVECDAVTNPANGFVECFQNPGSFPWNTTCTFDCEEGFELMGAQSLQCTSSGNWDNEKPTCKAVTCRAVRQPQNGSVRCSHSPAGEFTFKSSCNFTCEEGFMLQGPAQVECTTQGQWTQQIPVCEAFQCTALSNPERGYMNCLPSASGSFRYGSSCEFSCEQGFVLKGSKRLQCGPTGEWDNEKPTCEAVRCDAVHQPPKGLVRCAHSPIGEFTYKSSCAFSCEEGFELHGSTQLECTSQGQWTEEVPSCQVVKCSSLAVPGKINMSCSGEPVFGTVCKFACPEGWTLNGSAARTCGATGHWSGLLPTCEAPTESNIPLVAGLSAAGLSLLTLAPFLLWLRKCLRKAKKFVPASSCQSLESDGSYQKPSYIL

CCCCCCCCn1sccc1=O
active: [1] 11.2 µM | [2] 9.71 µM | [3] 10.6 µM | [4] 12.4 µM | [5] 11.2 µM | CD40, CD40 (gene 958) [6] 5.76 µM | [7] 9.25 µM | [8] 9.78 µM | [9] 20.8 µM | [10] 4.97 µM | [11] 6.88 µM | [12] 7.58 µM | [13] 4.04 µM | [14] 1.04 µM | [15] 6.97 µM | CD40, CD40 (gene 958) [16] 10.2 µM | CD69, CD69 (gene 969) 10.7 µM | [17] 11.7 µM

O=[N+]([O-])C(Br)(CO)CO
inactive: [3]
active: [1] 28.5 µM | [2] 32 µM | [4] 34.4 µM | [5] 36.8 µM | CD40, CD40 (gene 958) [6] 29 µM | [7] 32.8 µM | [8] 34.2 µM | [9] 29.6 µM | [11] 25.9 µM | [12] 28.9 µM | [13] 28.4 µM | [14] 31.7 µM | [15] 30.1 µM | CD38, CD38 (gene 952) 31.3 µM | CD40, CD40 (gene 958) [16] 28.1 µM | CD69, CD69 (gene 969) 28.5 µM | [17] 31.1 µM

Cc1ccc([N+](=O)[O-])cc1
not listed: [5] | CD38, CD38 (gene 952)
inactive: all other assays above
